Test results published in PubChem BioAssay (NCI).
This is part of a sample that, as a whole, favours compounds with a hit. Of some 83,000 tested, about 20% had one in any assay.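 96-well plates, one dose, 48 hours. Percent growth reported; active if below 10.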 Calls of active or inactive are those of the source.

Assays:
Experiment in all cases: NCI-60 one-dose screen, 48 h (100 = growth as untreated, 0 = no growth, -100 = all killed)
Conditions in all cases: 10 µM unless noted
T-47D breast = test system: T-47D breast
BT-549 breast = test system: BT-549 breast
MDA-MB-435 melanoma = test system: MDA-MB-435 melanoma
SW-620 colon = test system: SW-620 colon
MCF7 breast = test system: MCF7 breast
HCT-116 colon = test system: HCT-116 colon
HCC-2998 colon = test system: HCC-2998 colon
KM12 colon = test system: KM12 colon

Measured: growth

CCN1CCN(Cc2ccc(NC(=O)Nc3nc4ccc(Oc5ccnc(C(=O)NC)c5)cc4s3)cc2C(F)(F)F)CC1
active: T-47D breast -27.9% | BT-549 breast -69.1% | MDA-MB-435 melanoma -36.5% | SW-620 colon -52.7% | MCF7 breast -39.3% | HCT-116 colon -66.1% | HCC-2998 colon -33.6% | KM12 colon -61.6%

Oc1ccc(Nc2nccc(-c3ccc4ccccc4c3)n2)cc1
active: MDA-MB-435 melanoma 8.01%
inactive: T-47D breast 48.7% | BT-549 breast 48.2% | SW-620 colon 31.8% | MCF7 breast 20.2% | HCT-116 colon 23.2% | HCC-2998 colon 60.4% | KM12 colon 27.4%

Nc1cccc(NC(=O)C(=O)Nc2cccc(N)c2)c1
inactive: T-47D breast 105% | BT-549 breast 127% | MDA-MB-435 melanoma 102% | SW-620 colon 95.5% | MCF7 breast 100% | HCT-116 colon 80.2% | HCC-2998 colon 105% | KM12 colon 98.7%

O=[N+]([O-])c1cccc(-c2nc3sccn3c2-c2ccnc(NCCNS(=O)(=O)c3ccc(C(F)(F)F)cc3)n2)c1
active: T-47D breast -3.01%
inactive: BT-549 breast 26.4% | MDA-MB-435 melanoma 20.7% | SW-620 colon 69.8% | MCF7 breast 21.9% | HCT-116 colon 35.6% | HCC-2998 colon 65.2% | KM12 colon 22.5%

Nc1c(C(=O)Nc2ccccc2Cl)sc2nc3c(cc12)CCCCCC3
inactive: T-47D breast 41.4% | BT-549 breast 39.8% | SW-620 colon 34.3% | MCF7 breast 13.8% | HCT-116 colon 19.2% | HCC-2998 colon 33% | KM12 colon 29.2%
active: MDA-MB-435 melanoma -16.1%

O=C(Nc1nc(-c2ccccc2)cc(-c2ccc(Cl)cc2)n1)c1ccncc1
inactive: T-47D breast 83% | BT-549 breast 101% | MDA-MB-435 melanoma 96.8% | SW-620 colon 90.9% | MCF7 breast 84.6% | HCT-116 colon 87.6% | HCC-2998 colon 102% | KM12 colon 100%

CC(=O)C1=C(O)C=C2Oc3c(C(=O)/C=C/c4cc(Cl)cc(Cl)c4)c(O)c(C)c(O)c3[C@]2(C)C1=O
active: T-47D breast -24.4% | BT-549 breast -19.9% | MDA-MB-435 melanoma -42.2% | SW-620 colon 0.897% | MCF7 breast -10.6% | HCT-116 colon -15.9% | HCC-2998 colon -46.9% | KM12 colon -6.77%

COc1ccc(-c2cc(NC(=O)Nc3ccc(O)cc3)no2)cc1
inactive: T-47D breast 70.5% | BT-549 breast 64.5% | MDA-MB-435 melanoma 67.6% | SW-620 colon 76.3% | MCF7 breast 70.2% | HCT-116 colon 90% | HCC-2998 colon 82.7% | KM12 colon 20.8%

O=C(CN1CCOCC1)Nc1ccc(Cn2nnc3c2C(=O)c2nnn(Cc4ccc(NC(=O)CN5CCOCC5)cc4)c2C3=O)cc1
active: T-47D breast -26.5% | BT-549 breast -95.6% | MDA-MB-435 melanoma -77.1% | SW-620 colon 4.23% | MCF7 breast -62% | HCT-116 colon -75.1% | HCC-2998 colon -42% | KM12 colon 6.44%

C=CC[N+]1(CC)CCN=C1CCCCCCCCCCCCCCCCC (stereo unspecified)
active: T-47D breast -62.9% | BT-549 breast -75.9% | MDA-MB-435 melanoma -85% | SW-620 colon -89.7% | MCF7 breast -81.7% | HCT-116 colon -100% | HCC-2998 colon -73.5% | KM12 colon -97.9%

NC1=CSC2=N/C(=C\c3ccc(Cl)cc3)C(=O)N12
inactive: T-47D breast 79% | BT-549 breast 75.3% | MDA-MB-435 melanoma 68% | SW-620 colon 71.3% | MCF7 breast 67.2% | HCT-116 colon 66.1% | HCC-2998 colon 90.2% | KM12 colon 89.2%

O=C1c2cc3c(cc2-c2c1c1cc(Cl)c(Cl)cc1c(=O)n2CCCn1ccnc1)OCO3
inactive: BT-549 breast 19.1% | MDA-MB-435 melanoma 18.5% | SW-620 colon 25.6% | HCC-2998 colon 28.6%
active: T-47D breast 0.538% | MCF7 breast 1.23% | HCT-116 colon 3.49% | KM12 colon 6%

O=[N+]([O-])c1cccc(-c2nc3sccn3c2-c2ccnc(NCCCNS(=O)(=O)c3ccc(Br)cc3)n2)c1
inactive: BT-549 breast 38% | MDA-MB-435 melanoma 46.6% | SW-620 colon 98.1% | MCF7 breast 34% | HCT-116 colon 56.9% | HCC-2998 colon 102% | KM12 colon 40.5%
active: T-47D breast 1.8%

CC(=O)CC(C)(C)c1ccc(Cl)cc1
inactive: T-47D breast 94.2% | BT-549 breast 101% | MDA-MB-435 melanoma 104% | SW-620 colon 100% | MCF7 breast 105% | HCT-116 colon 97.5% | HCC-2998 colon 98.7% | KM12 colon 108%

CN1CCN(Cc2ccc(NC(=O)c3[nH]ncc3Nc3ncnc4[nH]ccc34)cc2)CC1
active: BT-549 breast -76.2% | MDA-MB-435 melanoma 8.18% | SW-620 colon 5.63% | MCF7 breast 9.25% | HCT-116 colon 2.81% | HCC-2998 colon -14.2% | KM12 colon 3.42%
inactive: T-47D breast 21.7%

Cc1ccccc1CCO
inactive: T-47D breast 96.9% | BT-549 breast 95.1% | MDA-MB-435 melanoma 108% | SW-620 colon 94.7% | MCF7 breast 91.1% | HCT-116 colon 93.6% | HCC-2998 colon 92.6% | KM12 colon 109%

CCOC(=O)CC(C)=N
inactive: T-47D breast 109% | BT-549 breast 103% | MDA-MB-435 melanoma 113% | SW-620 colon 101% | MCF7 breast 95.6% | HCT-116 colon 102% | HCC-2998 colon 117% | KM12 colon 120%

COc1ccc(/C(=C/c2ccc3ccccc3c2)c2nn[nH]n2)cc1OC
inactive: T-47D breast 36.1% | BT-549 breast 40.3% | SW-620 colon 29.2% | MCF7 breast 52.3% | HCT-116 colon 17.7% | HCC-2998 colon 55.4% | KM12 colon 24.5%
active: MDA-MB-435 melanoma -41%

O=C1C(=O)N(CCCCn2cc(CO)nn2)c2ccccc21
inactive: T-47D breast 98.7% | BT-549 breast 115% | MDA-MB-435 melanoma 98.9% | SW-620 colon 99.7% | MCF7 breast 100% | HCT-116 colon 95.5% | HCC-2998 colon 107% | KM12 colon 101%

CN1CCN(Cc2ccc(NC(=O)c3[nH]ncc3Nc3ncnc4sccc34)cc2)CC1
active: BT-549 breast -5.78% | SW-620 colon 6.8% | MCF7 breast 9.47% | HCT-116 colon 6.91% | HCC-2998 colon -1.02% | KM12 colon 5.21%
inactive: T-47D breast 27.7% | MDA-MB-435 melanoma 25.8%

CCN(CC)CCCC(C)N/C(=C1\C(=O)NC(=O)\C1=C(/NC(C)CCCN(CC)CC)c1cccc(OC)c1)c1cccc(OC)c1 (stereo unspecified)
inactive: T-47D breast 48.6%
active: BT-549 breast 2.98% | MDA-MB-435 melanoma -81.6% | SW-620 colon 0.116% | MCF7 breast 0.0378% | HCT-116 colon 2.62% | HCC-2998 colon -89.2% | KM12 colon 1.06%

CC/C(Cc1ccccc1)=C(/c1ccc(O)cc1)c1ccc(OCCN2CCCC2)cc1
inactive: BT-549 breast 44.7%
active: T-47D breast -25.2% | MDA-MB-435 melanoma -100% | SW-620 colon -78.4% | MCF7 breast -67.7% | HCT-116 colon -87.1% | HCC-2998 colon -90.9% | KM12 colon -75.4%

COc1cc(NCCCCCN=C(N)NC(N)=NC(C)C)c2ncccc2c1
inactive: T-47D breast 24.6% | MDA-MB-435 melanoma 69.2% | SW-620 colon 25.2% | HCC-2998 colon 11%
active: BT-549 breast -0.951% | MCF7 breast -91.6% | HCT-116 colon -4.52% | KM12 colon 3.06%

CN(C)c1ccc(/C=C(\C#N)c2nc3ccccc3s2)cc1
inactive: T-47D breast 89.4% | BT-549 breast 72.9% | MDA-MB-435 melanoma 89.1% | SW-620 colon 112% | MCF7 breast 89% | HCT-116 colon 96.8% | HCC-2998 colon 106% | KM12 colon 108%

COc1c(Cl)cc(Cl)cc1Cl
inactive: T-47D breast 104% | BT-549 breast 120% | MDA-MB-435 melanoma 115% | SW-620 colon 91.8% | MCF7 breast 111% | HCT-116 colon 109% | HCC-2998 colon 118% | KM12 colon 109%

O=c1c2cccc3c(Nc4ccccn4)ccc(c32)c2nc3ccccc3n12
inactive: T-47D breast 46.6% | BT-549 breast 87.4% | MDA-MB-435 melanoma 99.4% | SW-620 colon 77.1% | MCF7 breast 28.7% | HCT-116 colon 65% | HCC-2998 colon 68.5% | KM12 colon 74.8%

O=C(O)c1c([N+](=O)[O-])cnc2ccccc12
inactive: T-47D breast 83.5% | BT-549 breast 96.7% | MDA-MB-435 melanoma 102% | SW-620 colon 101% | MCF7 breast 93% | HCT-116 colon 97.5% | HCC-2998 colon 100% | KM12 colon 111%
